A selection: hits, their analogues and other compounds. The true share with any hit is near 11%.
VP16 counter: counter-screen for ROR gamma inhibitors: Gal4-VP16 reporter | 310,000 tested, 3.5% active | Drosophila S2 Gal4-VP16 UAS-luciferase, luminescence, 20 h | AID 2546 | Potency, µM (titrated, usually from 53.6 µM), hits mostly inhibitors;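 further: Gal4-VP16 expression switched on by copper sulfate through the metallothionein promoter; nearly all actives have a fitted effect of over 50% in size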
IL-1B inflam inh: inflammasome signaling inhibition, IL-1 beta readout. THP-1 LPS/ATP IL-1B secretion, AlphaLISA, 16 h; stronger effect = lower value. activity change, % at 57.5 µM. 360,000 tested, 4.7% active. AID 743279; in the data active means activity change below about -50%; inconclusive means mostly about -30% to -49%
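Secreted IL-1B measured by AlphaLISA bead assay after 16 h compound exposure of THP-1 cells; compounds (final up to 57.5 uM) added 1 h before LPS (250 ng/mL) and ATP (1.25 mM) stimulation; lower signal means less secretion.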
MCF10A rerep: induces DNA re-replication in MCF 10a normal breast cells; MCF 10A DNA re-replication, Hoechst nuclear intensity, 48 h; Potency, µM (top dose mostly 46.1 µM), actives largely listed as activators; 350,000 tested, 2.9% active; further: nearly all actives have a fitted effect of over 50% in size
RORgamma inh: blocks mouse ROR gamma transcriptional activity. P51450. Potency, µM (highest dose often 53.6 µM), most hits filed as inhibitors. 310,000 tested, 5.4% active. Drosophila S2 Gal4-RORgamma UAS-luciferase reporter, 20 h; further: nearly all actives have a fitted effect of over 60% in size
Target sequence (P51450 whole entry, looked up, the tested form may be a part): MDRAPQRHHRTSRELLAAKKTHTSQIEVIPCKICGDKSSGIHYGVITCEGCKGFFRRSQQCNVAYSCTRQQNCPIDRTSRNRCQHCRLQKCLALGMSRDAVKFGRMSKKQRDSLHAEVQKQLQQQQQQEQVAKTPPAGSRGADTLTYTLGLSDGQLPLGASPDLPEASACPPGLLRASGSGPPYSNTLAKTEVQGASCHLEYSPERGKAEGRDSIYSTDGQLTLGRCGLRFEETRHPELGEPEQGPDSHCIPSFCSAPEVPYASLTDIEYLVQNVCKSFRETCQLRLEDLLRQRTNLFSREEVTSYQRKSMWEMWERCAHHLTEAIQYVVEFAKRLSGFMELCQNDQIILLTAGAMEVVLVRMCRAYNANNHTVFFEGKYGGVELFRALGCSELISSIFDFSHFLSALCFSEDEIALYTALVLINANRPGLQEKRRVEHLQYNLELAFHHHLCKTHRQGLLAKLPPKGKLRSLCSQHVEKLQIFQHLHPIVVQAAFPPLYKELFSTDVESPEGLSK
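Using a luciferase readout, inhibitors were identified by reduced reporter activity in Drosophila cells coexpressing a copper-inducible Gal4–ROR gamma fusion and UAS-driven Photinus luciferase, incubated 20 hr after 700 uM copper sulfate.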
SW480 rerep: DNA re-replication induction in SW480 cells. SW480 DNA re-replication, Hoechst DNA content imaging, 48 h. Potency, µM (titrated, usually from 46.1 µM), usual class: activators. 340,000 tested, 1.8% active. AID 624297; further: nearly all actives have a fitted effect of over 55% in size
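Image-based read-out: total Hoechst fluorescence of nuclei (405 nm excitation, 500-530 nm emission), with hits raising the fraction of high-intensity nuclei. SW480 colon cells incubated 48 hr with compounds at 37 C.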
Each line names hits and unclear results; the compound was inactive in the other large screens. Unless noted, the call rests on the fitted dose curve; in most records, active means well fitted curve in the direction sought with a large enough effect; inconclusive means small, poorly fitted or top-dose-only effect, or another doubt; inactive means no such curve, though single readings can be large; an effect the other way counts as inactive or inconclusive.

CC(/C=C1\SC(=Nc2cccnc2)NC1=O)=C\c1ccccc1	MCF10A rerep 1.6µM
c1ccc2c(c1)oc1c(NCCCn3ccnc3)ncnc12	RORgamma inh inconclusive
O=C(OCC(=O)N1CCCC1)c1cc(Cl)ccc1[N+](=O)[O-]	none
CC[C@@]1(c2ccccc2OC)ON(c2ccccc2C(F)(F)F)C1=O	IL-1B inflam inh -80.3, MCF10A rerep inconclusive, SW480 rerep inconclusive (no result: VP16 counter, RORgamma inh)
COCCN(C(=O)COC(=O)CNC(=O)c1ccc(C)cc1)c1c(N)n(Cc2ccccc2)c(=O)[nH]c1=O	none (no result: VP16 counter, RORgamma inh)
O=C1c2ccccc2C(=O)c2[nH]cnc21	VP16 counter inconclusive, RORgamma inh 11µM
O=C(COC(=O)c1cccc(S(=O)(=O)N2CCCC2)c1)Nc1ccccc1C(F)(F)F	SW480 rerep 4.6µM (no result: VP16 counter, RORgamma inh)
CCCNC(=O)C(Cc1cccc(OC)c1)NC(=O)c1ccc(C(C)(C)C)cc1 (stereo unspecified)	MCF10A rerep inconclusive (no result: VP16 counter, RORgamma inh)
CCc1ccc(NC(=O)CN(C(=O)N2CCN(CC)CC2)S(=O)(=O)c2ccc(C)cc2)cc1	IL-1B inflam inh -55.4 (no result: VP16 counter, RORgamma inh)
S=C(NCCN1CCOCC1)N/N=C/c1cccs1	VP16 counter 4.5µM, RORgamma inh 1.3µM
Clc1ccc(C2=Nn3c(nnc3-c3n[nH]c4c3CCC4)SC2)cc1	MCF10A rerep inconclusive, SW480 rerep 6.5µM
Cc1ccc(C)c(NC(=O)c2ccccc2NS(=O)(=O)c2cc([N+](=O)[O-])ccc2C)c1	VP16 counter 14µM, IL-1B inflam inh inconclusive, RORgamma inh inconclusive
CCCN1CNC(=S)N(Cc2ccccc2)C1	VP16 counter 7.08µM, RORgamma inh 5.62µM
C=CCn1c(=N)c(S(=O)(=O)c2ccc(C)c(C)c2)cc2c(=O)n3ccccc3nc21	MCF10A rerep 23µM, SW480 rerep inconclusive
OCCNCc1cc(Br)ccc1OCc1ccccc1	IL-1B inflam inh -58
CC(C)NC(=S)N=Nc1c(O)[nH]c2ccc([N+](=O)[O-])cc12	none
Cc1ccc2nc(/C(C#N)=C\c3ccc(Oc4ccc(C(F)(F)F)cc4[N+](=O)[O-])cc3)[nH]c2c1	SW480 rerep 13µM
CC(C)C[C@@H](CNCC(=O)[C@H](CC(C)C)NC(=O)c1[nH]cnc1C(=O)N[C@@H](C)CN)NC(=O)c1nc[nH]c1C(=O)N[C@@H](CC(C)C)C(=O)O	none (no result: VP16 counter, RORgamma inh)
O=S(=O)(c1ccccc1)N(CC(F)(F)F)c1ccc(C(O)(C(F)(F)F)C(F)(F)F)cc1	none (no result: VP16 counter, MCF10A rerep, RORgamma inh, SW480 rerep)
CC(=O)c1ccc(S(=O)(=O)Nc2ccc(C(=O)NCCCn3ccnc3)cc2)cc1	none (no result: VP16 counter, RORgamma inh)
O=C1NC[C@H](CCCCN2C[C@H](Cc3ccccc3)N(Cc3ccccc3)C(=O)C2=O)N(CCc2ccccc2)C1=O	none (no result: VP16 counter, MCF10A rerep, RORgamma inh, SW480 rerep)
CCN1CCN(c2ccc([N+](=O)[O-])c(Sc3nc4ccccc4[nH]3)c2)CC1	IL-1B inflam inh inconclusive, SW480 rerep inconclusive
CCCSS/C(CCO)=C(/C)N(C=O)Cc1cnc(C)nc1N	VP16 counter inconclusive, MCF10A rerep 13µM, RORgamma inh inconclusive, SW480 rerep inconclusive (no result: IL-1B inflam inh)
S=c1[nH]nc(COc2ccc(Cl)cc2)n1Cc1ccccc1	VP16 counter inconclusive, RORgamma inh 2.5µM
O=C(NS(=O)(=O)c1ccccc1)c1cccc(Br)c1	SW480 rerep inconclusive
Cc1cccc(OCc2nnc(SCC(=O)N3c4ccccc4CC3C)n2C)c1C (stereo unspecified)	VP16 counter 14µM, RORgamma inh inconclusive
Cc1nnc2sc(-c3csc4c3CCCC4)nn12	MCF10A rerep inconclusive
COc1ccc(N2CCC(CNC(=S)Nc3cc(C)cc(C)c3)C2)cc1 (stereo unspecified)	IL-1B inflam inh -91, MCF10A rerep inconclusive, SW480 rerep inconclusive
O=C(Nc1ccccc1)c1cccc(C(=O)Nc2ccccc2)n1	none
Cc1ccc(NS(=O)(=O)c2ccc(Cl)c(C(=O)Nc3ccccc3-c3nc4ccccc4[nH]3)c2)cc1C	MCF10A rerep 5.17µM, RORgamma inh inconclusive, SW480 rerep 8.2µM
Cc1cccc(NC(=O)NNC(=O)c2cc3occc3[nH]2)c1C	none
COc1ccc(CC2(CO)CCN(Cc3cnn(-c4ccccc4)c3)CC2)cc1	IL-1B inflam inh -95, MCF10A rerep inconclusive
Oc1ccc(-c2n[nH]c(=S)n2-c2ccc3c(c2)OCCO3)c(O)c1	IL-1B inflam inh -94, MCF10A rerep inconclusive, RORgamma inh inconclusive
O=C(NCC1CC1)C1Cc2c(-c3ccc4c(c3)OCO4)ccnc2O1 (stereo unspecified)	none (no result: VP16 counter, MCF10A rerep, RORgamma inh, SW480 rerep)
Cc1ccccc1S(=O)(=O)NC(=O)C1(C)CCN1C(=O)C1CCCCC1 (stereo unspecified)	none (no result: VP16 counter, MCF10A rerep, RORgamma inh, SW480 rerep)
CCOc1ccc(Cl)cc1S(=O)(=O)N1CCC(C(=O)NCc2cccnc2)CC1	none
CCCCN1CNC(=S)N(Cc2ccccc2)C1	VP16 counter 5.62µM, RORgamma inh 3.98µM, SW480 rerep inconclusive
CCOc1ccc(NC(=O)CN(C)C(=O)c2ccc3c(c2)C(=O)N(CCC(C)C)C3=O)cc1OCC	none (no result: VP16 counter, RORgamma inh)
COc1ccc(C(=O)COC(=O)[C@H](C)NS(=O)(=O)c2ccc(NC(C)=O)cc2)cc1OC	IL-1B inflam inh -93 (no result: VP16 counter, RORgamma inh)
Fc1ccc(COc2ccc(Br)cc2CNCc2ccncc2)cc1	IL-1B inflam inh -78.8, MCF10A rerep inconclusive
Cc1cc(C(=O)COC(=O)c2ccc[nH]c2=O)c(C)n1-c1ccccc1	VP16 counter 0.45µM, RORgamma inh 13µM
COc1ccccc1C(=O)c1cc2ccc(O)cc2oc1=O	RORgamma inh 20µM
CCOC(=O)c1ccc(S(=O)(=O)NCCNCc2ccccc2)cc1	IL-1B inflam inh -76.0 (no result: VP16 counter, RORgamma inh)
Oc1ccccc1/C=N/Nc1nc2ccccc2o1	VP16 counter 4µM, RORgamma inh 0.5µM, SW480 rerep inconclusive
COc1ccc(-c2oc3ncnc(N)c3c2-c2ccccc2)cc1	MCF10A rerep inconclusive
C[C@@]12CCC3[C@@](CCC4[C@@]3(C)CCC[C@@]4(C)C(=O)N3CCOCC3)(CC1=O)C2 (stereo partly specified)	none (no result: VP16 counter, RORgamma inh)
Cc1ccccc1N1C(=O)CC(Sc2nnc(-c3ccccc3)o2)C1=O (stereo unspecified)	VP16 counter 4µM, MCF10A rerep inconclusive, RORgamma inh 3.2µM, SW480 rerep 16µM
CCC(=O)Nc1ccc(NC(=S)NC(=O)Cc2ccccc2)cc1	MCF10A rerep inconclusive
COc1ccccc1C(CNC(=O)c1cccc(S(=O)(=O)Nc2ccc(C)cc2)c1)N1CCCC1 (stereo unspecified)	IL-1B inflam inh inconclusive (no result: VP16 counter, RORgamma inh)
Cc1ccc(S(=O)(=O)/N=C2/NC(=O)/C(=C/c3ccc(Br)o3)S2)cc1	MCF10A rerep inconclusive
Nc1ccccc1C#Cc1ccc([N+](=O)[O-])cc1	MCF10A rerep inconclusive, SW480 rerep inconclusive (no result: VP16 counter, RORgamma inh)
CCCCCCc1cc2cc(C(N)=O)c(=N)oc2cc1O	none (no result: IL-1B inflam inh, MCF10A rerep, SW480 rerep)
COc1ccccc1N1CCN(C(=O)c2cccc(S(=O)(=O)NCc3cccnc3)c2)CC1	none (no result: VP16 counter, RORgamma inh)
Cc1ccc(CCNC(=O)c2nnc(CS(=O)(=O)c3ccccc3)o2)cc1	none
O=C1/C(=C/c2ccncc2)CCc2ccccc21	IL-1B inflam inh -102, MCF10A rerep inconclusive, RORgamma inh inconclusive, SW480 rerep 21µM
